Data from PubChem BioAssay (Tox21).
Inconclusive results are not listed. A call without a number means that no potency is given here. Activity calls are given as the source filed them. The call rests on the fitted dose curve.

Target: Acetylcholinesterase (Homo sapiens) (UniProt P22303)
Assay: Acetylcholinesterase (AChE) small molecule antagonists: colormetric cell-based qHTS assay (AID 1347395); further: nearly all actives have a fitted effect of over 30% in size
Details: SH-SY5Y cells AChE activity, colorimetric (Ellman); series mostly up to 115 µM
Summary of the method: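 SH-SY5Y cells; cpd 30 min 37 C; + DTNB/acetylthiocholine, 90 min 37 C; colorimetric thiocholine read; qHTS.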

Sequence of Acetylcholinesterase (Homo sapiens) (P22303 whole entry, looked up): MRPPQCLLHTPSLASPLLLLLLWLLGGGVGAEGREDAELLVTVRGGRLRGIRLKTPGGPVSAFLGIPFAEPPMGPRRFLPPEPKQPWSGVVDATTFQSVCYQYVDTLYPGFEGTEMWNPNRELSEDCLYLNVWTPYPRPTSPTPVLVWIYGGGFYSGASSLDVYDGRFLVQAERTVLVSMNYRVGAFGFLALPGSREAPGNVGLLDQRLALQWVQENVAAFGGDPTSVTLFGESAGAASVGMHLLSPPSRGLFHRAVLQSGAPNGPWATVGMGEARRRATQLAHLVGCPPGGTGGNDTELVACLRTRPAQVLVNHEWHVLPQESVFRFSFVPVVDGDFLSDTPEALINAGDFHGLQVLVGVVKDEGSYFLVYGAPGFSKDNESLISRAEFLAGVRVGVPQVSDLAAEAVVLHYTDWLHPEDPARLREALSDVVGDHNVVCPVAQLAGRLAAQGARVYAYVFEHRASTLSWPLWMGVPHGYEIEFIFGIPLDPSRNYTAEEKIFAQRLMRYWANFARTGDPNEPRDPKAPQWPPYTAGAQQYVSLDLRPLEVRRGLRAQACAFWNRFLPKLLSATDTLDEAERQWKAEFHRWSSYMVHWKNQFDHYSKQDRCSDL

SMILES | Potency | activity, negative = inhibition
NCCN1CCNC1=O | inactive | –
COc1ccccc1Oc1c(NS(=O)(=O)c2ccc(C(C)(C)C)cc2)nc(-c2ncccn2)nc1OCCO | inactive | –
CCCCCCCCCCCCCCCBr | inactive | –
CCOC(N)=O | inactive | –
NC(=O)CCCCC1CCSS1 (stereo unspecified) | inactive | –
Oc1c(Cl)cc(Cl)c2cccnc12 | inactive | –
CCn1cc(C(=O)O)c(=O)c2cnc(N3CCCC3)nc21 | – | 2.45% [at 10.5 µM] (inactive)
O=C1c2ccccc2C(=O)C1c1ccc(Br)cc1 | inactive | –
CCCCC(CC)CN1CN(CC(CC)CCCC)CC(C)(N)C1 (stereo unspecified) | inactive | –
SCCc1cnccn1 | inactive | –
Cc1cc(C2(c3cc(C)c(O)cc3C)OS(=O)(=O)c3ccccc32)c(C)cc1O | inactive | –
C[C@@H]1C[C@H]2[C@@H]3CCC4=CC(=O)C=C[C@]4(C)[C@@]3(F)[C@@H](O)C[C@]2(C)[C@@]1(O)C(=O)COC(=O)c1ccncc1 | inactive | –
CC(=O)CC/C=C(\C)CCC=C(C)C | inactive | –
CO[Si](CCCn1c(=O)n(CCC[Si](OC)(OC)OC)c(=O)n(CCC[Si](OC)(OC)OC)c1=O)(OC)OC | inactive | –
COCCCOc1cc(C[C@@H](C[C@H](N)[C@@H](O)C[C@H](C(=O)NCC(C)(C)C(N)=O)C(C)C)C(C)C)ccc1OC | inactive | –
NCCOCCOCCN | inactive | –
CC(C)CC(C)O (stereo unspecified) | inactive | –
CC(C)C(=O)OC(=O)C(C)C | inactive | –
O=C(Nc1cccc(Cl)c1)OCC#CCCl | inactive | –
CC/C(C)=N\O[Si](C)(O/N=C(\C)CC)O/N=C(\C)CC | inactive | –
O=C(Oc1ccccc1)c1ccc2ccccc2c1O | inactive | –
